MCF10A rerep: inducers of DNA re-replication in MCF 10A breast cells. AID 624296. 2.9% of 350,000 active. Potency, µM (titrated, usually from 46.1 µM), without a hit: top-dose activity, positive = re-replication, most hits filed as activators. MCF 10A DNA re-replication, Hoechst nuclear intensity, 48 h; also: % of control where 0% means no effect; nearly all actives have a fitted effect of over 50% in size
HT1080NT lethal: kills 2HG-producing HT-1080-NT fibrosarcoma cells | HT-1080-NT fibrosarcoma viability, CellTiter-Glo ATP luminescence, 48 h | Potency, µM (doses to about 46.1 µM), for the others: at the highest dose activity, negative = less viability, most hits filed as cytotoxic | 1.6% of 360,000 active | AID 686970;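 also: NT is the 2HG producing partner of a matched IDH1 knockdown line; 0% = DMSO-treated cells and -100% = media-only wells without cells; nearly all actives have a fitted effect of over 55% in size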
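Compounds were tested in concentration-response format on HT-1080-NT cells for 48 hours at 37 degrees C. Cell viability came from CellTiter-Glo luminescence; curves were classified by r2, response magnitude and activity.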
SW480 rerep: DNA re-replication induction in SW480 cells | Potency, µM (doses to about 46.1 µM), inactives show at the top dose re-replication activation, most hits filed as activators | SW480 DNA re-replication, Hoechst DNA content imaging, 48 h | 1.8% of 340,000 active | AID 624297; also: % of control where 0% means no effect; nearly all actives have a fitted effect of over 55% in size
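Compounds, transferred as 23 nL by pin tool, were incubated with cells for 48 hr; DNA content per nucleus was then quantified by Hoechst staining and fluorescence plate imaging.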
KB-V1 MDR tox: KB-V1 MDR subline cytotoxicity; 3.4% of 400,000 active; Potency, µM (titrated, usually from 46.1 µM), most hits filed as cytotoxic; KB-V1 MDR cells viability, CellTiter-Glo, 72 h; also: % is scaled to controls: 0 for no effect and ±100 for the full control effect; nearly all actives have a fitted effect of over 60% in size
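qHTS viability screen in drug-selected KB-V1 MDR cells: 72 h compound treatment at 37 degrees C, ATP luminescence end point.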
HT1080 IDH1KD tx: kills HT-1080 cells with IDH1 knockdown | 2% of 360,000 active | AID 686971 | Potency, µM (top dose mostly 46.1 µM), for inactives: at the top dose activity, negative = toxicity, actives largely listed as cytotoxic | HT-1080 IDH1 knockdown viability, ATP luminescence, 48 h;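 also: 0% = DMSO wells and -100% = cell-free medium wells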
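Cytotoxicity counter-line: IDH1KD HT-1080, 48 h, CellTiter-Glo. Curves classed by r2, magnitude and activity.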
KB-3-1 tox: kills parental KB-3-1 adenocarcinoma cells. 1.4% of 400,000 active. KB-3-1 viability, CellTiter-Glo ATP luminescence, 72 h. Potency, µM (top dose mostly 46.1 µM), usual class: cytotoxic; also: % is scaled to controls: 0 for no effect and ±100 for the full control effect; nearly all actives have a fitted effect of over 60% in size
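Multi-concentration cytotoxicity screen in KB-3-1 cells grown in DMEM lacking phenol red with 10% FBS. After 72 h at 37 °C with compound, ATP-dependent luminescence was recorded.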
* marks the source's active call; other numbers are inactive results; i = inactive; ? = inconclusive; / = not tested or not shown; [ ] = another dose, or the depositor's remark. Sampled rows, rich in hits. Any-hit rate of the full collection: about 8%. Calls follow the shape of the dose curve; as a rule, active = well fitted curve in the direction sought with a large enough effect; inconclusive = small, poorly fitted or top-dose-only effect, or another doubt; inactive = no such curve, though single readings can be large; an effect the other way counts as inactive or inconclusive. Potency is read from the fitted curve at half-maximal effect.

SMILES	MCF10A rerep	HT1080NT lethal	SW480 rerep	KB-V1 MDR tox	HT1080 IDH1KD tx	KB-3-1 tox
COC(=O)c1c(NC(=O)Cc2ccccc2)sc2c1C(C(=O)OC)CC2 (stereo unspecified)	19%	17%	-11%	i	0%	i
Cc1cc(C)c2c(c1)/C(=C/C(=O)c1ccc(Br)s1)C(=O)N2	?	?	20%	23µM*	?	18µM*
Nc1nc(N)c2c(n1)CN(Cc1ccc(Cl)cc1)C2	/	-3%	/	i	-2%	i
Cc1ccc(-c2nnn3c2nc(NCCc2ccc(S(N)(=O)=O)cc2)c2ccccc23)cc1	?	?	?	i	?	i
CCOc1ccc(N2C(=O)S/C(=C\c3ccc(O)c(OCC)c3)C2=O)cc1	16µM*	0%	?	i	3%	i
Cn1cc(C(=O)N/N=C/C(Br)=C\c2ccccc2)ccc1=O	?	-9%	18µM*	i	-28%	i
CCOC(=O)c1c(C)[nH]c(C(=O)COC(=O)C2CC(=O)N(Cc3ccccc3)C2)c1C (stereo unspecified)	-1%	10%	-16%	3.3µM*	10%	i
CCCCCC(=O)N1C[C@H](O)[C@@H](n2cc(-c3ccc(F)cc3)nn2)C[C@@H]1c1ccccc1	/	-2%	/	i	8%	i
O=C(Nc1cccc(S(=O)(=O)N2CCCCCC2)c1)c1ccc(Cl)nc1	-36%	-9%	-6%	i	-27%	i
COc1ccccc1-n1cnc(N)c1C(=O)c1ccccc1	?	?	15µM*	i	26µM*	i
C=CCOc1c(Br)cc(/C=C2\SC(=Nc3ccccc3)NC2=O)cc1OC	?	-17%	19%	i	-24%	i
Cc1ccc(C)c(S(=O)(=O)N2CCCCC2CCNC(=O)C(=O)NCc2cccnc2)c1 (stereo unspecified)	11%	-3%	?	?	-16%	i
COc1ccc(C(=O)Nc2cnc(NC(=O)c3cccs3)cc2C)cc1	7.3µM*	14%	?	i	-1%	i
Cc1ccc(Cl)cc1NC(=O)c1cnn2c1NC(c1ccco1)CC2C(F)(F)F (stereo unspecified)	24%	-19%	28%	i	-14%	i
Cc1csc(Sc2nc3c(c(=O)[nH]c(=O)n3C)n2CCCc2ccccc2)n1	9%	-1%	-15%	4.1µM*	-1%	?
CCc1nc(N2CCC(C)CC2)c2oc3ccccc3c2n1	18µM*	?	?	9.2µM*	?	i
Cc1cc(C)n(Cc2ccc(F)cc2)c(=O)c1C#N	-4%	-1%	-5%	?	-2%	i
CN(C)c1ccc(C(=O)Nc2nc3c(s2)CCCC3)cc1	0%	1%	-7%	i	-18%	i
COc1ccc(NC(=S)N(CCc2ccncc2)C(C)C)cc1Cl	/	1%	/	i	-1%	i
CC1OC2(C)OC(=N)C1(C#N)C(C#N)(C#N)C2c1ccccc1 (stereo unspecified)	?	-4%	-99%	i	4%	i
Cc1ccc(S(=O)(=O)N(CC(=O)N2CCN(c3ccccc3F)CC2)C2CCCCC2)cc1	10%	-1%	4%	4.6µM*	-11%	?
O=C(CSc1nc2ccccc2c(=O)n1-c1ccccc1)NCc1ccco1	1%	-3%	-8%	13µM*	1%[9.24 µM]	?
CCOC(=O)c1sc(NC(=O)CCN2CCN(C)CC2)c(C(=O)OCC)c1C	23%	21µM*	23%	i	?	i
O=C(NCc1ccc2c(c1)CCN2C(=O)c1ccc(F)cc1)c1cc2ccccc2[nH]1	/	/	/	i	/	i
COc1ccc(N/N=C(/N=Nc2nc(C)cc(=O)[nH]2)c2ccccc2)cc1	?	?	?	?	3.7µM*	6.5µM*
SMILES	MCF10A rerep	HT1080NT lethal	SW480 rerep	KB-V1 MDR tox	HT1080 IDH1KD tx	KB-3-1 tox
COc1ccccc1OCCCCN1CCN(C(c2ccccc2)c2ccccc2)CC1	?	?	?	?	18µM*	?
Cc1cc2c(cc1C)N(Cc1ccc(Cl)cc1)C1=NCCCN12	21%	26µM*	-1%	?	?	?
Cc1cc(Br)ccc1NC(=O)c1sc2ncn(Cc3ccccc3Cl)c(=O)c2c1C	/	/	/	i	/	i
Cc1ccc(CSc2nc3ccncc3[nH]2)cc1	1%	?	-14%	i	?	12µM*
CCN(CC(=O)Nc1ccc(OC)cc1)C(=O)c1cc(S(=O)(=O)N(C)C)ccc1N1CCCC1	1%	1%	-8%	i	-4%	i
CCOc1cc(C2NN=C(c3ccc(C)cc3)S2)ccc1O (stereo unspecified)	18µM*	-4%	-7%	?	11%	i
CCOc1ccccc1N(CC(=O)NC1CCCCC1)C(=O)CCC(=O)Nc1nccs1	0%	-9%	-3%	i	0%	i
C=CCn1c(SCC(=O)OCC)nc(C(F)(F)F)cc1=O	-12%	-2%	-3%	?	-2%	?
Cc1sc2ncnc(N(C)Cc3ccco3)c2c1C	-7%	-16%	-1%	?	-16%	i
O=C(C1CC1)N1CCc2cc(Br)cc(S(=O)(=O)N3CCCCCC3)c21	?	-9%	16%	9.2µM*	-16%	?
O=C(N/N=C(\c1ccccc1)c1ccccn1)c1cccc([N+](=O)[O-])c1	5%	?	-4%	i	?	?
Oc1c(C(Nc2cccc(C(F)(F)F)c2)c2cccnc2)ccc2cccnc12 (stereo unspecified)	?	-15%	?	i	?	i
O=[N+]([O-])c1cc(C(F)(F)F)ccc1NCCNC(=S)Nc1ccc(Cl)cc1	-1%	18µM*	?	?	?	i
CC(C)N1CCN(c2ccc(OCC3COC(Cn4cncn4)(c4ccc(Cl)cc4Cl)O3)cc2)CC1 (stereo unspecified)	?	-2%	?	1.2µM*	-1%	?
COc1ccc(NC(=O)c2cc([N+](=O)[O-])ccc2O)cc1	?	21µM*	18%	?	?	18µM*
CCCCNc1nc2c(-c3ccccc3)nnn2c2ccccc12	5%	25%	-1%	i	-5%	i
